Source: PubChem (National Center for Advancing Translational Sciences (NCATS))
Only some compounds are listed: those with a hit (about 2.1% of all), similar ones and a draw of the others.
FUS suppressor: rescues growth of FUS-expressing yeast | Potency, µM (highest dose often 76.6 µM), hits mostly activators | 390,000 compounds, 0.24% hits | S. cerevisiae FUS-expressing, growth rescue, OD600, 24 h; further: nearly all actives have a fitted effect of over 55% in size
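Restored growth of FUS-toxic S. cerevisiae, read as 600 nm absorbance after 24 h at 30C in galactose medium (starting OD 0.005). Controls CP55940 and DMSO.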
aSyn yeast inh: inhibitors of alpha-synuclein toxicity in yeast; Yeast expressing alpha-synuclein, growth rescue, BacTiter-Glo, 24 h; Potency, µM (doses to about 46.1 µM), usual class: activators; 370,000 compounds, 0.14% hits; further: nearly all actives have a fitted effect of over 65% in size
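Galactose-induced alpha-syn yeast (OD600=0.02, raffinose-pregrown) + pinned cpd, 24 hr, 30 deg C; growth by BacTiter-Glo luminescence. Growth restoration scores as activation.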
TDP43 rescue: rescues yeast growth from TDP-43 toxicity; TDP-43 expressing yeast growth rescue, BacTiter-Glo, 24 h; Potency, µM (top dose mostly 46.1 µM), actives largely listed as activators; 410,000 compounds, 1.8% hits; further: nearly all actives have a fitted effect of over 50% in size
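Growth rescue of TDP-43-toxic yeast measured as ATP luminescence (BacTiter-Glo). Cells grown to mid-log in raffinose, induced in galactose at OD600=0.02, exposed to compound 24 hr at 30 deg C.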
Abeta yeast res: compounds reversing amyloid beta toxicity in yeast. yeast expressing A-beta42, growth rescue, OD600, 48 h; response scale: 0% DMSO, 100% iron-clioquinol control. Potency, µM (highest dose often 46.1 µM), usual class: activators. 410,000 compounds, 0.063% hits. AID 1347071; further: nearly all actives have a fitted effect of over 55% in size
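Yeast growth medium received pinned compounds, then yeast cells expressing toxic A-beta were added; plates incubated at 30 C for 48 hr. Growth read as absorbance at 600 nm, normalized to DMSO and equimolar FeCl3 plus clioquinol controls.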
Hits are given with their value; . = inactive; ? = inconclusive; / = not tested or not shown; ! = not active in a repeat; [ ] = another dose, or the depositor's remark. The call rests on the fitted dose curve; in most records, active means well fitted curve in the direction sought with a large enough effect; inconclusive means small, poorly fitted or top-dose-only effect, or another doubt; inactive means no such curve, though single readings can be large; an effect the other way counts as inactive or inconclusive.

SMILES | FUS suppressor | aSyn yeast inh | TDP43 rescue | Abeta yeast res
CCCCCC/C=N/Nc1nnc(Cc2ccccc2)c(=O)[nH]1 | . | . | 20µM | .
CCOc1cccc(C2C=C(c3ccc4c(c3)OCO4)NC(c3ccccc3Cl)N2)c1O (stereo unspecified) | / | . | / | /
CCCCNS(=O)(=O)/C=C/c1cc2c(cc1CNC(=O)OC(C)(C)C)OCO2 | . | / | / | /
Cc1ccccc1OCc1nc2ccccc2n1C | . | . | 18µM | .
O=C(Oc1ccc(Cl)cc1)c1ccc(N2CCOCC2)c([N+](=O)[O-])c1 | / | . | . | .
COc1cc2nc(NC3CCN(Cc4ccccc4)CC3)nc(N3CCCN(C)CC3)c2cc1OC | / | . | / | /
O=C1c2ccccc2C(=O)N1CC1CO1 (stereo unspecified) | . | . | . | .
Fc1ccc([C@@H]2Nc3ccccc3[C@@H]3C=CC[C@@H]32)cc1 | . | / | .[9.22 µM] | 12.6µM
CCOc1ccc(C(=O)NC(=S)N(Cc2ccccc2)Cc2ccccc2)cc1 | . | . | . | .
Cc1ccc(S(=O)(=O)N2CCN(C(=O)c3ccc4c(c3)OCO4)CC2)cc1 | . | . | . | .
CCC(C)NC(=O)c1cnn(-c2ccc(Cl)cc2)c1C1CCN(C(=O)OC(C)(C)C)CC1 (stereo unspecified) | . | / | ? | .
COCc1cc(=O)[nH]c(SCCS(=O)(=O)c2ccc(Cl)cc2Cl)n1 | . | . | 6.31µM | .
CC(=O)Nc1ccc(C(=O)OCCCOC(=O)c2ccc(NC(C)=O)cc2)cc1 | . | . | . | .
CCCCOc1ccc(C(=O)NCc2nnnn2-c2ccc(C)c(C)c2)cc1 | . | / | 20µM | .
O=C(Nc1ccc(OC(F)(F)F)cc1)Nc1c(-c2ccc(F)cc2)nc2ncccn12 | . | / | / | /
CCCCCn1nnnc1C1(C)CCCCC(=O)N1Cc1ccco1 (stereo unspecified) | . | / | / | /
CC(C)c1ccc2oc(-c3cc(N)ccc3O)nc2c1 | . | . | 20µM | .
O=C(CS(=O)(=O)c1cccc2nsnc12)N1CCN(c2ccccc2F)CC1 | . | / | . | .
CC(=O)Nc1nc(COc2ccc3ccccc3c2)cs1 | . | / | 7.1µM | .
COc1ccccc1-c1cc(-c2ccc(O)cc2)nc(N)c1C#N | . | . | 31.6µM | .
COc1ccccc1-c1sc2cc3c(cc2c1C#CCO)OCO3 | ? | . | 22µM | .
Cc1oc(C(=O)O)cc1COc1cccc2ccccc12 | . | . | 32µM | .
CCn1c(SCC(=O)Nc2ccc(C(N)=O)cc2)nc2sc(C)c(C)c2c1=O | . | / | / | /
CCCCCCSc1ccc(-c2nc3ccc(Cl)cn3c2NCCCC)cc1OC | . | . | . | .
COc1cc(-c2csc(C)n2)ccc1O | . | . | . | .
SMILES | FUS suppressor | aSyn yeast inh | TDP43 rescue | Abeta yeast res
CC1=C2NC(N)=[N+](Cc3ccc4c(c3)OCO4)CC2NOC1 (stereo unspecified) | . | / | / | /
Cc1ccc(CN2CCCCC(NC(=O)c3ccc4ccccc4c3)C2=O)cc1 (stereo unspecified) | . | / | / | /
COc1cccc2cc(/C(=N/O)c3ccccc3)oc12 | . | . | 11µM | .
COC(=O)c1cc(C(C)c2ccccc2O)n2ccccc12 (stereo unspecified) | . | / | / | /
COCCCNc1nc2ccccc2nc1NS(=O)(=O)c1cccc(C)c1 | . | . | 14µM | .
S=C(NCc1ccccc1)N1CCc2ccccc2C1 | . | . | 11.2µM | .
O=S(=O)(/C(=C/c1ccc(C(F)(F)F)cc1)c1nc2ccccc2[nH]1)c1ccccc1 | . | . | 10µM | .
COc1cccc(N2CCN(C(=O)CSc3nc4ncccc4[nH]3)CC2)c1 | . | / | / | /
CCOc1cc(C)c(S(=O)(=O)N2CCCCC2)cc1C | . | 16µM | ? | ?
COC(=O)[C@]12C[C@H](CC(=O)N3CCC(c4ccccc4)CC3)C(=O)N(Cc3cccc4ccccc34)C1=C[C@H](C(C)(C)C)O[C@@H]2C | . | / | / | /
Cc1ccc(/C=N/Nc2nc(C(C)(C)C)cs2)o1 | . | . | . | .
C=CCOc1c(Br)cc(CNc2ccc(NC(=O)CCC)cc2)cc1OCC | . | . | ? | ?
COc1cc(/C=N/NC(=S)NC2CC3CCC2C3)ccc1O (stereo unspecified) | . | . | 22.4µM | 11.2µM
CCOc1ccccc1C(=O)N(Cc1cccs1)c1ccc(Cl)cc1 | . | / | 22.4µM | .
Cc1ccccc1-c1noc(CSc2nnc(-c3ccncc3)n2-c2ccc(F)cc2)n1 | . | / | .[9.22 µM] | ?
C=CCN1C(=O)[C@@H](CC(=O)N2CCOCC2)[C@]2(C(=O)OC)CCCCC=C12 | . | / | / | /
COc1ccc(NC(=O)CSCc2cnn(-c3ccccc3)c2-n2cccc2)cc1 | ? | / | 15.8µM | .
Cc1cccc(Nc2nnc(SCC(=O)c3ccc(Br)s3)s2)c1C | . | . | 25µM | ?
CC(=O)Nc1ncnc2c1c(-c1ccc(Cl)cc1)nn2C(C)(C)C | . | 3.5µM | . | .
Cn1ncc2c(NCc3cccc(Cl)c3)ncnc21 | . | / | 14.1µM | .
COc1ccc(CNC(=O)C2(C)Cc3c(-c4ccc5c(c4)OCO5)ccnc3O2)cc1OC (stereo unspecified) | . | 8.91µM | . | .
CC(=O)CC[C@H]1CC[C@]2(CCCN(C(=O)c3ccco3)C2)O1 | . | / | / | /
CCc1ccccc1Nc1nc2ccccc2c2nncn12 | . | / | 17.8µM | .
O=C(c1cc(-c2ccco2)nc2ccccc12)N1CCCC(C(F)(F)F)C1 (stereo unspecified) | . | . | 35µM | .
C#CCOCCOCCOCCNc1nc(N2CCN(C(=O)CCCCCCCCCCNC(=O)[C@H](CCCCN)n3cc(C[C@@H](C)CC)nn3)CC2)nc(N2CCN(C(=O)CCCCCCCCCCNC(=O)[C@H](CCCN=C(N)N)n3cc(C[C@@H](C)CC)nn3)CC2)n1 | 10µM | . | . | .
SMILES | FUS suppressor | aSyn yeast inh | TDP43 rescue | Abeta yeast res
CN(C)[C@@H]1CCN(c2cccc3c2S(=O)(=O)N2CC[C@H](C2)O3)C1 | . | / | / | /
Cc1ccccc1CSc1nnc(-c2cccs2)n1Cc1ccco1 | . | . | . | .
CC(=O)CC[C@H]1CC[C@]2(CCCN(C(=O)c3ccno3)C2)O1 | . | / | / | /
CC1CCc2c(sc(N)c2C(N)=O)C1 (stereo unspecified) | 31.6µM | . | . | .
COc1cc2c(cc1OC)CN(C(=O)Cc1c(F)cccc1Cl)CC2 | . | . | 16µM | .
O=C(Nc1ccc(-c2nc3cccnc3s2)cc1)c1ccco1 | . | . | . | .
C[C@@H]1OC(c2ccccc2)N(C)[C@H]2C[C@H]3c4[nH]c5cccc(-c6ccccc6)c5c4CCN3C[C@@H]12 (stereo partly specified) | . | / | / | /
O=C(NCc1ccccc1)C1C(=O)Nc2ccccc2C(=O)N1C1CCCC1 (stereo unspecified) | . | . | . | .
CCc1ccc(CCC(=O)Nc2ccc(Br)cc2)o1 | . | . | 22.4µM | .
CN(C)c1ccc(/C=C/c2ccnc3c(Cl)ccc(Cl)c23)cc1 | / | . | / | /
O=C(c1cc(-c2ccccc2)on1)N1CCC(Oc2cccnc2)CC1 | . | / | / | /
O=C(Nc1ccc(Cl)cn1)C1CCCN(c2ncnc3c2nc2n3CCCCC2)C1 (stereo unspecified) | . | . | ? | .
O=C(NC(=S)Nc1ccc(F)c(Cl)c1)C1CC1 | . | . | 3.2µM | ?
